Calls of active or inactive are those of the source. Calls come from the whole dose curve; as a rule, active = well fitted curve in the direction sought with a large enough effect in the repeat runs; inconclusive = weak or mixed curves; inactive = flat fitted curve, though single readings scatter.

The nature of the experiment: qHTS assay to test for compound auto fluorescence at 460 nm (blue) in HEK293 cells (AID 720678). The note with it: blue autofluorescence 405/460 nm; series mostly up to 91.3 µM. The method, boiled down:
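Blue read-out at excitation 405 nm and emission 460 nm follows overnight compound exposure of HEK293 cells at 37C in 5% CO2. Activity is given as auto fluorescence equivalency to triamterene.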
Take `O=C1C=CC(=O)C=C1`: the call was inactive.

With `C=CCc1ccc2c(c1)OCO2`, the compound was classed as inactive.

For the compound `CCCCOCCOP(=O)(OCCOCCCC)OCCOCCCC`, the result was inactive.

As for `N[C@@H](Cc1ccc(N(CCCl)CCCl)cc1)C(=O)O`, the call was inactive.

Turning to `CCC(=O)O[C@H]1CC[C@H]2[C@@H]3CCC4=CC(=O)CC[C@]4(C)[C@H]3CC[C@]12C`, the result was inactive.

Consider `CCOC(=S)S`, for which the compound was classed as inactive.

With `Nn1cnnc1`, the outcome was inactive.

With `c1ccc(N=Nc2ccccc2)cc1`, the call was inactive.

On to `COc1ccc(C=O)cc1`, for which the compound was classed as inactive.

For `ClC1C(Cl)C(Cl)C(Cl)C(Cl)C1Cl` (stereo not drawn), the compound was classed as inactive.

In the case of `c1ccc(NNc2ccccc2)cc1`, the outcome was inactive.

As to `C[C@]12CCC(=O)C(O)=C1CC[C@@H]1[C@@H]2CC[C@]2(C)C(=O)CC[C@@H]12`, the compound was called inactive.

Take `CCN(CC)N=O`: the call was inactive.

In the case of `CCCCN(CCCC)N=O`, the compound was classed as inactive.

As for `C=CCN(CC=C)C(=O)C(Cl)Cl`, the compound was classed as inactive.

On to `O=C(O)C(F)(F)C(F)(F)C(F)(F)C(F)(F)C(F)(F)C(F)(F)C(F)(F)F`, for which the outcome was inactive.

Regarding `CCOP(=S)(OCC)O/N=C(\C#N)c1ccccc1`, the compound was classed as inactive.

Turning to `Nc1ccc(Cl)c(Cl)c1`, the compound was called inactive.

For the compound `N#CCCCl`, the outcome was inactive.

For the compound `O=[N+]([O-])c1cccc2ccccc12`, the compound was classed as inactive.

On to `CCN(CC)C(=O)SCc1ccc(Cl)cc1`, for which the call was inactive.

On to `COP(=O)(OC)OC`, for which the call was inactive.

In the case of `Nc1ccc(-c2ccccc2)cc1`, the result was inactive.

For `O=[N+]([O-])c1ccc(O)c([N+](=O)[O-])c1`, the call was inactive.

Consider `CN(C)C(=O)Nc1ccc(Cl)cc1`, for which the compound was called inactive.

For the compound `Oc1cc(Cl)ccc1Oc1ccc(Cl)cc1Cl`, the outcome was inactive.

Consider `Nc1ccc(Cl)cc1N`, for which the compound was called inactive.

As to `COP(=S)(OC)Oc1cc(Cl)c(Cl)cc1Cl`, the compound was called inactive.

These data come from PubChem BioAssay (Tox21).
